Reference: PubChem BioAssay AID1825 (The Scripps Research Institute Molecular Screening Center, 2009)
In all, about 290,000 compounds went through this assay and about 2,300 (0.79%) were called active. This is one part of a sample in which actives are shown more often than they occur. A number with no mark means an inactive call. Rule as the data show it: active = inhibition above about 22%; inactive = the rest.

Assay: IEC-6 cell viability reduction – luminescence, cytotoxicity control for KLF5 inhibitor project, primary screen (AID 1825);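 also: 0% = plate median of test compound wells and 100% = cytotoxic reference compound wells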
Details: IEC-6 cytotoxicity, at 5 µM, hits give high values

Row | Structure (SMILES) | inhibition
1 | COc1ccccc1CCNC(=O)c1c(C)nn(CC(C)C)c1Cl | -4.6%
2 | O=C(c1ccc(S(=O)(=O)N2CCCC2)cc1)N1CCN(c2ccccc2F)CC1 | 2.3%
3 | CCCCCCCCn1c2c(c(=N)c3c1CCC3)CCCC2 | 47.1% (active)
4 | COc1ccc(Nc2nnc(C)c3ccccc23)cc1 | -4%
5 | O=C(Cc1ccccc1)Nc1ccc(NC(=O)c2cccnc2)cc1 | 0.2%
6 | CCOC(=O)[C@@H]1[C@H]2COc3ccc(Br)cc3[C@H]2N2C(=O)N(c3ccc(Cl)cc3)C(=O)[C@@]12C | -0.1%
7 | O=C(Nc1ccc(Br)cn1)c1ccc([N+](=O)[O-])o1 | 16.7%
8 | Cc1cccc(N2C(=O)N3[C@H](c4ccc(F)cc4)[C@@H]4C(=O)N(C5CCCCC5)C(=O)[C@@H]4[C@]3(Cc3ccccc3)C2=O)c1 | -6%
9 | CC(=O)Nc1ccc(Nc2ncnc3c2nnn3Cc2ccccc2Cl)cc1 | 1.1%
10 | COC(=O)c1c(NC(C)=O)sc(C(=O)Nc2ccccc2OC)c1C | -1.2%
11 | CCOC(=O)c1ccc(NC(=O)c2cccnc2)cc1 | -6.9%
12 | Cc1cccc(OCc2ccc(C(=O)Nc3ccc(F)cc3)cc2)c1 | 0.7%
13 | CCC1=Nc2cc(C(=O)NCCN3CCCC3)ccc2Sc2ccc(C)cc21 | 2.7%
14 | Cc1cccc(N2C(=O)c3cccnc3C2=O)c1 | 3.1%
15 | S=C(c1ccc(-c2ccccc2)o1)N1CCCCC1 | 1.6%
16 | N#CC(C(=O)c1ccc(S(=O)(=O)N2CCCCCC2)cc1)c1nc2ccccc2[nH]1 (stereo not drawn) | 3%
17 | O=C(CN1CCN(Cc2ccccc2)CC1)Nc1ccc(F)c(F)c1 | 6.7%
18 | COCCNC(=O)C(c1ccc(C)cc1)N(C(=O)CCC(=O)Nc1ccccn1)c1cccc(C)c1 (stereo not drawn) | 7%
19 | O=C(Nc1cccc(NC(=O)c2ccccc2[N+](=O)[O-])c1)c1ccccc1Cl | 8%
20 | O=S(=O)(Cc1nnnn1-c1ccccc1)c1ccccc1 | 1.5%
21 | CCSc1nnc(-c2cc3c(s2)-c2ccccc2CC3)o1 | 5.3%
22 | COC(=O)COc1ccc2c(=O)c(Oc3ccccc3Br)coc2c1 | 5.7%
23 | Cc1ccc(NC(=O)Cn2nnc(C(=O)NCc3ccco3)c2N)c(C)c1 | -1.1%
24 | Cc1cc(Nc2ccc(Cl)cc2)nc(N2CCOCC2)n1 | 11.5%

Row | Structure (SMILES) | inhibition
25 | CCOc1cc(/C=N/Nc2cc(C)nc3ccc(C)cc23)ccc1O | -8.1%
26 | Cn1c(=O)[nH]c(=O)c2c1nc(N1CCN(C(c3ccccc3)c3ccccc3)CC1)n2CCO | -7.4%
27 | O=C(N/N=C\c1cc2c(cc1Cl)OCO2)c1ccc(Br)s1 | 0.3%
28 | CCC(=C/c1sc2ccc3ccccc3c2[n+]1C)/C=C1\Sc2ccc3ccccc3c2N1C | 32.2% (active)
29 | O=[N+]([O-])c1cccc(Nc2c3ccccc3nc3ccccc23)c1 | -0.9%
30 | COc1ccccc1NC(=O)C1=C(C)NC(=O)NC1c1ccc(C)s1 (stereo not drawn) | -4.5%
31 | Cc1ccc(NC(=O)C(C)c2cccc(C(=O)c3ccccc3)c2)cc1 (stereo not drawn) | 3.2%
32 | CCOc1ncccc1C(=O)NCCc1ccc(OC)cc1 | 22% (active)
33 | Cc1ccc(N/C=C/C(=O)c2ccccc2)cc1C | 0.5%
34 | CCn1c(C)nc2c1C(=O)c1ccccc1C2=O | 22.2% (active)
35 | Cc1ccccc1-c1nc(C#N)c(NCc2ccco2)o1 | -5.6%
36 | Cc1cccc2c1N(CC(=O)OC(C)C)C(=O)C2=O | 2.7%
37 | O=C(COC(=O)c1cc(S(=O)(=O)N2CCCCC2)ccc1Cl)NCc1ccco1 | 6.2%
38 | O=C(Nc1nc2ccc([N+](=O)[O-])cc2s1)c1ccc(S(=O)(=O)N2CCCc3ccccc32)cc1 | 2.9%
39 | COc1cccc(C(=O)Nc2ccc(N3CCN(C(=O)c4ccco4)CC3)cc2)c1 | 45% (active)
40 | CC[n+]1cc(C)ccc1/C=C/c1ccc(N(C)C)cc1 | 38.6% (active)
41 | COc1ccc(CCNc2nc(-c3cccc(NC(C)=O)c3)cs2)cc1OC | 2.3%
42 | COc1ccc(-c2cc(C(F)(F)F)nc(S(C)(=O)=O)n2)cc1OC | 26.4% (active)
43 | Cc1cc(Cl)ccc1C(=O)C1CCCN(C(=O)c2nonc2C)C1 (stereo not drawn) | -1.1%
44 | CCCC(=O)Nc1nc2ccc(NC(=O)c3cccnc3)cc2s1 | 30.2% (active)
45 | Cc1onc(C(=O)NCc2ccc(F)cc2)c1[N+](=O)[O-] | -2.3%
46 | COc1ccc(-c2ccc(CCC(=O)O)n2NC(=O)c2ccc(C(C)(C)C)cc2)cc1 | -6.8%
47 | Cc1cc(C)n2nc(CNS(=O)(=O)c3c(F)c(F)c(F)c(F)c3F)nc2n1 | 31.5% (active)
48 | Cc1cccc(N(C(=O)Cn2nnc(-c3ccc(C)o3)n2)C(C(=O)NC2CCCC2)c2ccncc2)c1 (stereo not drawn) | -3.9%
